According to the supplement of paper PMC5499739:
In all, about 16,000 sequences were measured (“Z-score”: median about -0.37, highest 2% from about 3.2 on). The list comes from a sample in which the highest values are over-represented; it also holds similar and randomly drawn sequences.

system: RBM10 RRM1-ZnF (GST-tagged construct); assay: RNAcompete 7-mer binding Z-score; higher = stronger binding preference
Method in brief: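 In 1 ml Hepes pH 7.8 buffer with KCl, NaCl, glycerol, DTT, BSA and glutathione Sepharose beads, GST-tagged RBM10 constructs (20 pmol) were incubated for 30 min at 4°C with 1.5 nmol of a designed pool of 241 399 RNAs up to 41 nt. Four 2-min washes at 4°C followed, and bound RNA was detected by microarray hybridisation. Heptamer motif enrichment was expressed as a one-sided Z-score across probes containing each motif.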

| Sequence | RNAcompete 7-mer binding Z-score |
| --- | --- |
| GCGACCC | -0.545 |
| AAUGCGC | -0.428 |
| GAGUGGA | 3.26 |
| UAGGGGU | 3.9 |
| GAAGGAU | 3.32 |
| UGUGGUG | 1.84 |
| CCUUGUA | -0.733 |
| GGCUUAA | -0.0122 |
| UCCUUGC | -0.733 |
| GGGGUGU | 4.3 |
| GAGGUGG | 3.35 |
| CUGGCGG | 0.508 |
| AGCGGAC | 1.16 |
| AAGGGGG | 4.31 |
| CGAUUGG | 0.949 |
| GAGCGAC | 0.192 |
| UUGAGGG | 3.4 |
| UUAGGGG | 2.4 |
| UGGGCGG | 3.38 |
| CAGCGGG | 2.5 |
| CGGAGGU | 2.41 |
| CGUGGGG | 3.65 |
| AUUUAAC | -0.561 |
| CGUUACU | -0.558 |
| ACGGGGG | 3.27 |
| CACCUAU | -0.902 |

| Sequence | RNAcompete 7-mer binding Z-score |
| --- | --- |
| UUGGGAA | 2.12 |
| GAGGAUG | 3.1 |
| AGAGAGG | 1.27 |
| CGUGGAA | 1.19 |
| AGUUAGU | -0.0642 |
| CUUACCC | -0.792 |
| CUGGGGA | 1.76 |
| UGGCGGG | 3.47 |
| UAAACAA | -0.392 |
| CGGAAGA | 0.923 |
| GAAAGUU | 0.225 |
| UGAGAGG | 1.94 |
| AAGGGGA | 4.47 |
| GGGAUUC | 1.12 |
| AAACCAG | -0.324 |
| CAUUUAC | -0.85 |
| GGGGAGG | 3.64 |
| GUGGGGC | 3.52 |
| UAGGAAA | 1.47 |
| UGAGGGC | 2.27 |
| UGGGAUU | 1.9 |
| GGGUAAG | 4.39 |
| UCUCUUG | -0.714 |
| GAGAUGG | 3.54 |
| AGGAAUG | 2.25 |
| AUGGGGA | 4.27 |

| Sequence | RNAcompete 7-mer binding Z-score |
| --- | --- |
| AAGGUGG | 4.39 |
| UCUCCCC | -0.587 |
| GAAUGGA | 4.02 |
| CGGUCUU | -0.607 |
| GCGGGUU | 2.76 |
| GAAGGCU | 0.621 |
| CUAUGGU | -0.116 |
| CGAGCGG | 3.69 |
| GAGGAAG | 3.26 |
| GUAGGGA | 3.87 |
| UUCGUAA | -0.802 |
| UCCAUUA | -0.75 |
| AAUGGCU | 0.303 |
| GGGUGAG | 4.36 |
| GCGGGGU | 3.75 |
| CUAGCUG | -0.386 |
| CCGCACC | -0.509 |
| UGUUGAG | 0.716 |
| UGGACGG | 3.09 |
| UCUGGGG | 1.39 |
| GAUGGAC | 1.78 |
| GAUGGUA | 2.28 |
| CCUCGCU | -0.681 |
| GAAGUGC | 0.29 |
| UGGGAGA | 2.78 |
| AGGGUAA | 4.13 |

| Sequence | RNAcompete 7-mer binding Z-score |
| --- | --- |
| GGGGAGC | 2.29 |
| GUAGGGU | 4.46 |
| UAUGGGC | 1.47 |
| AUUUUCG | -0.87 |
| UUUAUGG | 0.303 |
| UAUGGGA | 2.85 |
| GUAGAUG | 1.93 |
| AGGUAUG | 2.16 |
| UGAAAGG | 3.05 |
| UUAGGCU | 0.095 |
| GCAAAAC | -0.0902 |
| UGAAGGC | 1 |
| GGGCGGG | 3.66 |
| CCUAGUG | -0.266 |
| UGGGCCU | 0.335 |
| GGGCCGU | 0.53 |
| UGGAAAG | 2.84 |
| GUGGGAC | 2.35 |
| AGGGGAU | 3.64 |
| AUGGGGG | 4.12 |
| GGAGGUA | 3.28 |
| ACGGUUG | 1.78 |
| UAGCGAU | -0.194 |
| CGAGAAG | 0.495 |
| CAUGGGA | 1.95 |
| GAAGGGU | 4.19 |

| Sequence | RNAcompete 7-mer binding Z-score |
| --- | --- |
| GUGGAGU | 2.67 |
| CCGAAGC | -0.61 |
| CACGCAA | -0.464 |
| UAAGGCA | 0.888 |
| CGAAGCU | -0.691 |
| AAGUGGG | 3.73 |
| GGAGGUU | 2.51 |
| UGGGGGC | 3.07 |
| CUCAGGU | -0.0447 |
| UCGCACU | -0.565 |
| UGUGCCA | -0.542 |
| CCUGAUC | -0.792 |
| AGAAGUA | 0.173 |
| GUUUCAC | -0.597 |
| CCUGCGG | 0.27 |
| CUUGGGG | 1.44 |
| CAAGGAU | 1.36 |
| UGGGUUU | 2.64 |
| CUAGCGA | -0.347 |
| GAGGGAG | 3.2 |
| GUGCUAA | 0.153 |
| GCGGUGG | 2.85 |
| UGUGGAA | 2 |
| GAUGGGA | 3.76 |
| GGGGUAC | 2.57 |
| GUGGGGG | 4.47 |

| Sequence | RNAcompete 7-mer binding Z-score |
| --- | --- |
| GGGACGG | 3.45 |
| CUGCGCU | -0.633 |
| CCUCGGG | 0.423 |
| AGGAGGC | 1.37 |
| ACUAGGA | 0.719 |
| CUAUUGC | -0.714 |
| GGUUGUG | 2.29 |
| UGAAGGA | 2.99 |
| CUUGGGU | 1.38 |
| UGGAGGU | 2.84 |
| AGGAUCC | -0.34 |
| CGACAAC | -0.542 |
| GGGGACG | 2.55 |
| AAAAUAU | -0.324 |
| AGAGCAG | 0.699 |
| AACGUCA | -0.574 |
| GGUUAGC | 1.12 |
| GGCGUGC | 0.738 |
| AGGUUGG | 3.06 |
| AAUUAUA | -0.464 |
| GGUGGGC | 3.3 |
| CACGCGC | -0.366 |
| GAUGGAG | 3.52 |
| AGGAUAG | 2.16 |
| CGGGGUC | 2.14 |
| AAUGGAC | 2.03 |

| Sequence | RNAcompete 7-mer binding Z-score |
| --- | --- |
| CAGGGGA | 2.99 |
| UGGAGGC | 1.96 |
| AGAUAAA | 0.0463 |
| UCAUCCG | -0.808 |
| AGGAAGG | 4.31 |
| AGAAUGU | 0.235 |
| AAAUCCC | -0.86 |
| GGCUUUA | -0.418 |
| AAUGGGU | 3.89 |
| CGGGGUA | 3.2 |
| UGGUGGU | 2.8 |
| ACGAGGC | 0.319 |
| CGGAAAA | 0.654 |
| AAACACC | -0.6 |
| UUAGGGA | 2.03 |
| AGAAUCC | -0.785 |
| GUGGGGA | 4.7 |
| AAAGGAA | 3.32 |
| CGGUGAG | 1.42 |
| GUGGUAG | 2.2 |
